A selection: hits, their analogues and other compounds. The true share with any hit is near 8.8%.
HTT aggregate: mutant huntingtin aggregation inhibition. PC12 HttQ103-GFP aggregates, Acumen cytometry, 40 h. Potency, µM (highest dose often 46.1 µM), for inactives: at the highest dose activity change, negative = inhibition, actives largely listed as inhibitors. 1.1% of 220,000 active. AID 1688; also: % is scaled to controls: 0 for no effect and ±100 for the full control effect; nearly all actives have a fitted effect of over 60% in size
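Compounds (qHTS titration) were added to PC12 cells expressing an ecdysone-driven HTT exon 1 Q103–GFP fusion after induction with 100 nM tebufenozide. Aggregate formation was measured as GFP objects in cell lysates.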
HTT cytoprotect: protects HTT-Q103 PC12 cells, measured by ATP; PC12 HTT-Q103 induced, cytoprotection, ATP luminescence, 40 h; Potency, µM (doses to about 56.4 µM), for the others: cytoprotection (ATP increase), most hits filed as activators; 0.14% of 230,000 active; AID 1471; also: % of control where 0% means no effect; nearly all actives have a fitted effect of over 45% in size
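Quantitative HTS on tebufenozide-induced (100 nM) PC12 cells expressing HTTQ103 exon 1–GFP; compounds tested as a concentration series; survival measured via cellular ATP.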
ALDH1A1 block: ALDH1A1 (human) enzyme inhibition; Purified ALDH1A1, NADH fluorescence, propionaldehyde substrate; Potency, µM (highest dose often 75.3 µM), for the others: at the top dose activity, negative = inhibition, most hits filed as inhibitors; 7.3% of 220,000 active; AID 1030; active = well fitted inhibition curve with a large enough effect, not every such curve was filed as active; inconclusive = small, poorly fitted or top-dose-only effect, or another doubt; inactive = no such curve, though single readings can be large or run the other way;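 also: plate controls were no enzyme wells and a reference inhibitor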
Target sequence (P00352 whole entry, looked up): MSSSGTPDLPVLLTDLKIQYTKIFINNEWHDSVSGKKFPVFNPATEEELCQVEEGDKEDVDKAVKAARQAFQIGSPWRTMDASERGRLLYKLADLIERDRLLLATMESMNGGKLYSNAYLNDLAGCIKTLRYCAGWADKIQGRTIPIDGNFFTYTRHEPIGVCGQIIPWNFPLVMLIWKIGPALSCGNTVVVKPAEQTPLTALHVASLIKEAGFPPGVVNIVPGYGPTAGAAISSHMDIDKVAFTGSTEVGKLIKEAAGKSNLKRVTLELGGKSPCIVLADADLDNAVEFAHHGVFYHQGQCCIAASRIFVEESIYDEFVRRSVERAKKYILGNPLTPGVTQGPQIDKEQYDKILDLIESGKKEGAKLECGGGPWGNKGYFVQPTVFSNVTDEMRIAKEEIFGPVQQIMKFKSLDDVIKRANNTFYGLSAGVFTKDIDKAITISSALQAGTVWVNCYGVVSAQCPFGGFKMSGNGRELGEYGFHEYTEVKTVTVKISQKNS
Lamin A splicing: LMNA splicing modulation. AID 1487. 0.01% of 200,000 active. HeLa LMNA splicing GFP/RFP minigene ratio, 48 h. Potency, µM (titrated, usually from 46.1 µM), without a hit: at the top dose ratio change, negative = inhibition, actives largely listed as inhibitors; active = well fitted inhibition curve with a large enough effect in the signal ratio, with a control signal flat, not every such curve was filed as active; inconclusive = small, poorly fitted or top-dose-only effect, or effect the other way, or a change in a side signal; the % refers to the signal ratio; also: % is scaled to controls: 0 for no effect and ±100 for the full control effect
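Read-out is the ratio of GFP to DsRed2 object intensity, acquired by 488 nm laser-scanning cytometry on HeLa lamin A-EGFP minigene reporter cells. Compound incubation 48 hrs at 37 °C in Opti-MEM with 2% FBS; DMSO 0.5% final.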
HPGD block: HPGD (human) dehydrogenase inhibition | AID 894 | purified HPGD, NADH fluorescence kinetic, PGE2 substrate | Potency, µM, for the others: top-dose activity change, negative = inhibition, actives largely listed as inhibitors | P15428 | 4.3% of 150,000 active; active = well fitted inhibition curve with a large enough effect, not every such curve was filed as active; inconclusive = small, poorly fitted or top-dose-only effect, or another doubt; inactive = no such curve, though single readings can be large or run the other way; also: % is scaled to controls: 0 for no effect and ±100 for the full control effect
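NADH formation kinetics: reaction with 30 uM PGE2 and 1 mM NAD+ (final), 20 nM enzyme, Tris-HCl pH 8 with Tween 20, after 15 min compound preincubation at room temperature. Fluorescence change, last versus first of five reads.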
* hit, by the source's call; [ ] = dose if it differs, or a comment. Unless noted, calls follow the shape of the dose curve; as a rule, active = well fitted curve in the direction sought with a large enough effect; inconclusive = small, poorly fitted or top-dose-only effect, or another doubt; inactive = no such curve, though single readings can be large; an effect the other way counts as inactive or inconclusive. Potency is read from the fitted curve at half-maximal effect.

`O=C1c2cccnc2C(Nc2ccccc2Br)N1Cc1ccco1` (stereo unspecified) gave HTT aggregate -20%, HTT cytoprotect -11% and ALDH1A1 block 25µM*.
Screening Cc1ccc(C(=O)Nc2ccccc2N2CCCCC2)cc1[N+](=O)[O-] returned HTT aggregate -15% and ALDH1A1 block -5%.
CCc1ccc(C2=NN(CCC(=O)NCCc3ccccc3)C(=O)CC2)cc1 was read as Lamin A splicing 22%[46 µM].
`O=C(Nc1cccc(C(=O)OCc2cc(=O)n3c4c(sc3n2)CCCC4)c1)c1ccc(Cl)cc1` gave Lamin A splicing 5%[46 µM].
For Cc1ccc(C)c(NC(=O)CSc2nc(=O)n(Cc3ccncc3)c3c2CCC3)c1 the results were Lamin A splicing -6%[46 µM].
`CCN1C(=S)SC(=O)C1=C1C=C(C)OC(C)=C1` gave HTT aggregate 1%, HTT cytoprotect 1%, ALDH1A1 block -2%, Lamin A splicing 2% and HPGD block -12%.
For Cc1ccc(-c2nn(-c3ccccc3)cc2C(=O)N2CCOCC2)cc1C the results were HTT aggregate 4%, HTT cytoprotect -20%, ALDH1A1 block 10µM* and Lamin A splicing -18%[46 µM].
Screening O=S(=O)(NCCCCCNS(=O)(=O)c1ccccc1)c1ccccc1 returned HTT aggregate -26%, HTT cytoprotect 16%[1.9 µM], ALDH1A1 block 0.56µM*, Lamin A splicing inconclusive and HPGD block -11%.
Screening Clc1ccc(SCCCCN2CCOCC2)cc1 returned HTT aggregate 10%, HTT cytoprotect 10%[0.074 µM], ALDH1A1 block -1%, Lamin A splicing 3% and HPGD block -3%.
For CCC1S/C(=N\S(=O)(=O)c2cccs2)N(C2CCCCC2)C1=O (stereo unspecified) the results were HTT aggregate -10%, HTT cytoprotect -24%[10 µM], ALDH1A1 block 7.9µM*, Lamin A splicing 7% and HPGD block -8%.
`COc1cc2c(cc1OC)CN(c1nc(CN3CCOCC3)nc3sc4c(c13)CCCC4)CC2` gave HTT aggregate inconclusive, HTT cytoprotect -33%[10 µM], ALDH1A1 block -11%, Lamin A splicing inconclusive and HPGD block -14%.
For Cc1ccc(N2C(=O)C3C4C=CC(CNC(=S)N5CCN(c6cccc(C)c6)C(C)C5)(O4)C3C2=O)cc1 (stereo unspecified) the results were HTT aggregate inconclusive, HTT cytoprotect -21%, ALDH1A1 block 1.6µM* and Lamin A splicing inconclusive.
CCN1CCN(CC(=O)Nc2ccc(Cl)c(S(=O)(=O)N(C)C)c2)CC1 was read as HTT aggregate 18%, HTT cytoprotect -2% and ALDH1A1 block 3.5µM*.
For COc1cc(C(=S)N2CCC(C(N)=O)CC2)ccc1O the results were HTT aggregate -33%, HTT cytoprotect 15%[0.074 µM], ALDH1A1 block 10µM*, Lamin A splicing 16% and HPGD block 18µM*.
Screening O=C(NC(=S)Nc1ccc(Cc2ccncc2)cc1)c1ccc(F)cc1 returned HTT aggregate inconclusive, HTT cytoprotect -85%, ALDH1A1 block 20µM* and Lamin A splicing 2%[46 µM].
For CN1CCN(c2ccnc(-c3ccccc3C(F)(F)F)n2)CC1 the results were HTT cytoprotect 22%, ALDH1A1 block inconclusive, Lamin A splicing -12% and HPGD block -24%.
For COc1ccc(CC(=O)Nc2cccc(-c3nnc(-c4ccc(C)cc4)o3)c2)cc1OC the results were HTT aggregate -17%, HTT cytoprotect 6%[1.9 µM], ALDH1A1 block -15%, Lamin A splicing inconclusive and HPGD block -4%.
For CN(C(=O)c1ccc(=O)n(Cc2ccc(Cl)cc2)c1)c1ccccc1 the results were HTT aggregate 5%, HTT cytoprotect -55% and ALDH1A1 block 14µM*.
For CCNC(=O)c1c(N)sc2c1CCCCC2 the results were HTT aggregate 1%, HTT cytoprotect -17%, ALDH1A1 block 28µM*, Lamin A splicing 5% and HPGD block 28µM*.
For N#C/C(=N\Nc1ccc(S(=O)(=O)N2CCCCCC2)cc1)C(N)=S the results were ALDH1A1 block 8.9µM*.
Cc1ccc(-c2nc3ccc([N+](=O)[O-])cc3[nH]2)cc1 was read as HTT aggregate 10µM*, HTT cytoprotect -13%[10 µM] and ALDH1A1 block inconclusive.
`CCC(C)NC(=O)CN1C(=O)c2cccnc2Oc2ccc(C)cc21` (stereo unspecified) gave Lamin A splicing 2%[46 µM].
For CC1CCCC/C1=N\Nc1ccc(S(N)(=O)=O)cc1[N+](=O)[O-] (stereo unspecified) the results were HTT aggregate inconclusive, HTT cytoprotect 23%[10 µM], ALDH1A1 block -8%, Lamin A splicing -6% and HPGD block -11%.
Screening CCOC(=O)c1ccc(CN(Cc2ccc(Cl)cc2Cl)S(=O)(=O)c2cccc(Cl)c2)cc1 returned Lamin A splicing 6%[46 µM].
`CCOC(=O)C1C(=O)NC(SCC(=O)Nc2nccs2)=C(C#N)C1c1ccccc1OCC` (stereo unspecified) gave HTT aggregate -15%, HTT cytoprotect -9%[10 µM], ALDH1A1 block 6.3µM*, Lamin A splicing -4% and HPGD block 13µM*.
For O=C(CSc1nnc([C@@H]2CCCN2)o1)c1ccc(Cl)cc1 the results were HTT aggregate 28%, HTT cytoprotect 2%[0.074 µM], ALDH1A1 block 22µM*, Lamin A splicing 0% and HPGD block -26%.
For CC1=C(C(=O)Nc2ccccc2C)C(c2cccs2)n2nc(SCc3cc(C)ccc3C)nc2N1 (stereo unspecified) the results were Lamin A splicing -5%[46 µM].
`COc1ccccc1-n1c(SCC(=O)Nc2ccc3c(c2)OCO3)nc2c(c1=O)SCC2` gave HTT aggregate 7%, HTT cytoprotect 19%[10 µM], ALDH1A1 block 20µM*, Lamin A splicing -2% and HPGD block -18%.
Screening CCCCCCCCC(=O)NCc1cc(OC)c(O)cc1I returned HTT cytoprotect -4%, ALDH1A1 block inconclusive and HPGD block inconclusive.
For O=C(CCCCCN1C(=O)c2ccccc2C1=O)NCCc1nc2ccccc2[nH]1 the results were HTT aggregate 10%, HTT cytoprotect -15%, ALDH1A1 block 11µM*, Lamin A splicing -3% and HPGD block -6%.
For O=C(c1ccc(Cc2nc3ccccc3[nH]2)cc1)N1CCCCC1 the results were ALDH1A1 block -7% and HPGD block 16µM*.
`COc1ccc(-c2nc3c(c4c2C[C@H](c2ccccc2)OC4)CN(C(=O)c2cc(I)ccc2F)CC3)c(C)c1` gave HTT cytoprotect 14%[10 µM], ALDH1A1 block 1.1µM*, Lamin A splicing inconclusive and HPGD block -2%.
For CCN(CC)c1ccc(C(=O)N/N=C/c2ccccc2OC(F)F)cc1 the results were HTT aggregate 10µM*, HTT cytoprotect 17%[10 µM], ALDH1A1 block -5% and Lamin A splicing inconclusive.
`COc1ccc(-n2nnnc2SCC(=O)N2CCN(C(=O)c3ccco3)CC2)cc1OC` gave HTT aggregate -15%, HTT cytoprotect -17% and ALDH1A1 block 32µM*.

Assay outcomes from PubChem.
